# Results from ChEMBL document CHEMBL3988442, “University of Dundee, Small-Polar-MMV Screening Library” (2021).
# About 300 (0.45%) of roughly 67,000 compounds showed an effect of 50% or more. The sample holds strong results, similar compounds and a random draw of the others, so the mix is not that of the screen.
# Target: Polyketide synthase Pks13 (Mycobacterium tuberculosis (strain ATCC 25618 / H37Rv)) (UniProt I6X8D2)
# Experiment: Mycobacterium tuberculosis Polyketide synthase 13 Thioesterase (PKS13)
# Type: functional
# Set-up: scale not given: in the data most compounds retested in dose-response had high values
# Settings: 30 µM
# Sequence of Polyketide synthase Pks13 (Mycobacterium tuberculosis (strain ATCC 25618 / H37Rv)) (I6X8D2 whole entry): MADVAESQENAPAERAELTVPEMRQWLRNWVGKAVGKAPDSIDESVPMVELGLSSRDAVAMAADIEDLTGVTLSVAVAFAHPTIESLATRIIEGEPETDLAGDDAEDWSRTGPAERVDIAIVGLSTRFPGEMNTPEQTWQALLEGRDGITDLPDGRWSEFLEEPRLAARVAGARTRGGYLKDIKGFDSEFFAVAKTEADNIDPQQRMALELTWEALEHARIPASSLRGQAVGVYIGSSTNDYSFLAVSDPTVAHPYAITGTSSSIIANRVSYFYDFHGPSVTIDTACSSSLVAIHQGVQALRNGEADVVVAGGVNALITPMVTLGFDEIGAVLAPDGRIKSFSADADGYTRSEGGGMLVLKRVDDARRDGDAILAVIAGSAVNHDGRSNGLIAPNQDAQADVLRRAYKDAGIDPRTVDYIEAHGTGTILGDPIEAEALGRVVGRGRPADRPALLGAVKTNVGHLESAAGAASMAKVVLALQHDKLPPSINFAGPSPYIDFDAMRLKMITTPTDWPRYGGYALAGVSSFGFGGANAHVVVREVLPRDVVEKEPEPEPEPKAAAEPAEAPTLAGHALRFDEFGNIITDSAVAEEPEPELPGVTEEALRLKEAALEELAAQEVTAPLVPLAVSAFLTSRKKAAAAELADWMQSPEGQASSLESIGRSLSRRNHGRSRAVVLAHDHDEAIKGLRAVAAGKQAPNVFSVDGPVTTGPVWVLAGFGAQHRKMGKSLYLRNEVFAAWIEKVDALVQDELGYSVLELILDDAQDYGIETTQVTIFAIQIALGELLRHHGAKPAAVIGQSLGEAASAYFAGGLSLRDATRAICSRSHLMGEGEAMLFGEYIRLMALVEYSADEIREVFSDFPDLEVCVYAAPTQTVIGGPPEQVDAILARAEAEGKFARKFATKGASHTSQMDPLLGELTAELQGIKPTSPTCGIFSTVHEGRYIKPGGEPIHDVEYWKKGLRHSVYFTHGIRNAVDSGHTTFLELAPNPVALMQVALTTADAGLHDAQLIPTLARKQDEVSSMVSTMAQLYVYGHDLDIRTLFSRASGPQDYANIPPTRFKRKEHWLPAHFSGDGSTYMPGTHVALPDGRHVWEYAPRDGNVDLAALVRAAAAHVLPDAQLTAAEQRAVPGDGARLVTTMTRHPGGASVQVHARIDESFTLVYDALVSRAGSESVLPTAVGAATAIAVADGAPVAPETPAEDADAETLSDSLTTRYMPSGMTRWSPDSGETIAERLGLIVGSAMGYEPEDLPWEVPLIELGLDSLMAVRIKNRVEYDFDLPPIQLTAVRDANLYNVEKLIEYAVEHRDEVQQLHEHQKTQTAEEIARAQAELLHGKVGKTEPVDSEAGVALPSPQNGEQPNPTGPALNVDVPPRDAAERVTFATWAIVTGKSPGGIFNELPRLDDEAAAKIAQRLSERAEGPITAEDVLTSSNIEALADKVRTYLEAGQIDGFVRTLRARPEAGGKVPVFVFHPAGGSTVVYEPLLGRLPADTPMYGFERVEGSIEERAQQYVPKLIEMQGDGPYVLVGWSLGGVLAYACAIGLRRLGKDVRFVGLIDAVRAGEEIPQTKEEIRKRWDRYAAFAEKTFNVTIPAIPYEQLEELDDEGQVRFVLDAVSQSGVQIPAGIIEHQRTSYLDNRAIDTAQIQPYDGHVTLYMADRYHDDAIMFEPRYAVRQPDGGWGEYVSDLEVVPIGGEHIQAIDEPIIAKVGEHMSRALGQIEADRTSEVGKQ
row,SMILES,Percent Effect [%]
1,COc1cccc(C2CCCN2C(=O)c2cc3c([nH]c2=O)CCC3)c1 (stereo not drawn),43.2
2,Fc1ccc(CN2CCO[C@H]3[C@H](OCC4CC4)CC[C@@H]32)cc1,-2.1
3,COCCN1C[C@H]2[C@@H](C1)N(C(=O)COc1ccccc1)CC[C@H]2OC,-22.6
4,COCc1noc(-c2ccc(N(C)Cc3ccc(C)o3)nc2)n1,69.6
5,O=C(CC1CC1)NC[C@]12COC[C@H]1CN(c1ncc(F)cn1)C2,8.61
6,O=S(=O)(NCC1CCN(c2cnccn2)CC1)c1cccs1,45.5
7,Cc1ccnc(OC[C@]23COC[C@H]2CN(C(=O)c2ccnn2C)C3)n1,-7.96
8,CCc1cnc(N2C[C@H]3CCCC(N(C)Cc4ccccn4)[C@H]3C2)nc1 (stereo partly drawn),-25
9,CN(C(=O)c1ccc(-n2ncc(C#N)c2N)cc1)C1CCCC1,-1.63
10,Cc1cc(C)c2cc(CNCc3cccnc3)c3nn(C)c(=O)n3c2c1,112
11,Cc1ccc(N2CC[C@H]3O[C@H](C(=O)NCc4ccco4)CC[C@H]32)nn1,-3.57
12,COc1ccc(CN2C[C@@H]3OCC(=O)N(Cc4nccn4C)[C@@H]3C2)cc1,-29.9
13,COCCC(=O)N1C[C@H]2CN(Cc3cccnc3)C(=O)[C@H]2C1,-37.5
14,O=C(O)C1c2nc[nH]c2CCN1Cc1ccccc1-c1ccccc1 (stereo not drawn),62.3
15,Cc1cccc(-c2ccc(C(=O)NCC3CCOC3)c(=O)[nH]2)c1 (stereo not drawn),-6.84
16,CC(C)N(C)C[C@H]1C[C@@H]2CN(Cc3ccco3)C[C@@H]2O1,-28.7
17,O=C1[C@H]2CC[C@H](CN(c3ncnc4ccsc34)C2)N1CC1CC1,90.8
18,CC(=O)NCCNC(=O)c1sc(-c2ccc(Cl)s2)nc1C,33.9
19,CC[C@H](C)[C@H](N)C(=O)Nc1nc(-c2cnc(N(C)C)nc2)cs1,146
20,CC(C)CNC(=O)N1CC[C@@H]2CN(Cc3cccnc3)S(=O)(=O)[C@@H]2CC1,-16.3
21,CC(C)(CO)CCCNC(=O)NC1(C)Cc2ccccc2C1,0.272
22,CC(C)c1cc(NC(=O)CN2CCC(N3CCNC3=O)CC2)on1,0.26

row,SMILES,Percent Effect [%]
1,O=C(C1CCOCC1)N1C[C@@H]2[C@@H](C1)OCC(=O)N2Cc1ccncc1,-12.1
2,O=C1N(CC2CC2)CCC12CCN(c1ncccn1)CC2,2.59
3,O=C(NC[C@@H]1C[C@@H]2CN(C(=O)CO)C[C@H]2O1)c1ccsc1,-53.3
4,Cn1ccnc1CN1CCN2C[C@H](Oc3cccc(F)c3)C[C@H]2C1,23.6
5,Cc1ncc2c(n1)CN(CC1CCCCO1)CC2 (stereo not drawn),-13.3
6,COCC(=O)N1CCc2cccc(S(=O)(=O)N3CCOCC3)c2C1,-3.94
7,Cc1ccnn1-c1ccc(C(=O)N2CCN(c3cnccn3)CC2)cc1,1.07
8,COCc1nc(C(=O)N2CCCC2c2ccc(OC)cc2)cs1 (stereo not drawn),76.5
9,COc1ccc(NC(C)C(=O)N2CCN(c3ncccn3)CC2)cn1 (stereo not drawn),4.94
10,CCn1cc(-c2cc(-c3ccn(C)c3)nc(N)c2C#N)cc1C#N,58.3
11,CC[C@H]1CN2CC[C@H]1C[C@@H]2CNC(=O)Nc1cccc(C(F)(F)F)c1,-29.8
12,O=C(Nc1cccnc1)[C@@H]1C[C@H]2OCC[C@H]2N(Cc2nccs2)C1,-10.3
13,CS(=O)(=O)NCc1cc(-c2cc(F)cc(F)c2)nc(N2CC[C@H](O)C2)n1,147
14,O=C1[C@@H]2CCN(CC3CC3)C[C@@H]2OCCN1c1ccsc1,2.34
15,Cn1ncc2c1C(COCC1CC1)CN(Cc1cccnc1)C2 (stereo not drawn),-43.6
16,CC(=O)c1ccc(Nc2nc(N)nc3c2nc(C)n3C)cc1,2.22
17,CC(=O)N1CC[C@H]2N(C)CC[C@@]2(C(=O)Nc2cccnc2)CC1,-11.6
18,Cc1ccc(CN2CC[C@H]3NC(=O)CC[C@@H]32)o1,-15.3
19,CN1CCN(C(=O)N2C[C@H]3CC[C@@H]2CN(Cc2ccccc2)C3)CC1,7.3
20,O=C(COC[C@H]1CC[C@H]2[C@H](CCN2c2ncccn2)O1)N1CCCC1,-9.39
21,Cn1ccc(C(=O)NCc2cccc(NC(=O)C3CCC3)c2)cc1=O,107
22,CCC(=O)N1CCN(C(=O)c2cn3ccsc3n2)[C@H]2CS(=O)(=O)C[C@H]21,-15.8

row,SMILES,Percent Effect [%]
1,Cc1cscc1C(=O)Nc1cc(CSCCO)ccn1,11.8
2,COCCN1C(=O)C[C@@H]2[C@H]1CCN2C(=O)c1ccc[nH]1,-9.69
3,Cc1nn(C)cc1-c1cc(C(F)F)n2nc(CCC(=O)O)nc2n1,16.4
4,COc1cc2nc(NCc3scnc3C)nc(N)c2cc1OC,12.1
5,COCCc1noc(-c2cn(CCc3ccccc3)nn2)n1,62.2
6,Cc1cc(C)c2cc(CNCc3ccccc3)c3nn(C)c(=O)n3c2c1,-72.8
7,COCC(=O)N1CC[C@H]2C[C@H](c3nnc(C4CC4)o3)O[C@@H]2C1,-6.34
8,Cc1cc(C2CCCCN2C(=O)c2cccn2C)nc2nccn12 (stereo not drawn),8.03
9,COCCNc1nc2c(c(NCC3CCOC3)n1)CCNCC2 (stereo not drawn),89.6
10,CNC(=O)CN1CC[C@H]2CN(C(=O)c3cccc(C)c3)C[C@H]2C1,-11
11,CCS(=O)(=O)N1CC[C@H]2O[C@H](c3nnc(C)o3)CC[C@H]21,-8.23
12,COCc1nc(C(=O)N2CCCC2c2cccc(C)c2)cs1 (stereo not drawn),-1.31
13,CCOc1ccc(NS(=O)(=O)c2cc(C)c(C(=O)O)s2)cc1F,-32.1
14,CN1CCCC1c1ccnc(C(=O)N(C)C2CCCCC2)c1 (stereo not drawn),5.64
15,CC(C)CN1C[C@@H]2C(=O)N(C)C3(CCN(C(=O)C(C)C)CC3)[C@@H]2C1,-25.7
16,COCCNc1nc2c(c(NCc3ccncc3)n1)CCNCC2,-8.09
17,CC(=O)NCC1CCN(C(=O)NCc2ccc3c(c2)OCCO3)CC1,-0.159
18,CCc1nnc(Nc2cccc(C3CCN(C(=O)CNC)CC3)n2)s1,-24.5
19,O=S(=O)(c1c(N2CCCC2)ccc2nonc12)N1CCCC1,32.4
20,O=C(CO[C@@H]1CC[C@H]2[C@H]1OCCN2c1ncccn1)N1CCCC1,-31.3
21,COc1ccc(CC(C)Nc2cccc(F)c2)cc1 (stereo not drawn),8.52
22,N#Cc1cnn(-c2ccc(C(=O)N(C3CCCCC3)C3CC3)cc2)c1N,-18

row,SMILES,Percent Effect [%]
1,COc1ccc2nc(C3CC3)cc(C(=O)NCCc3nnc[nH]3)c2c1,-11.9
2,Cc1cccc(NC(=O)c2[nH]nc(C(C)C)c2Br)n1,73.4
3,N#Cc1cccc(N2CCC3(CCC(=O)N(CCCO)C3)CC2)n1,-0.0305
4,c1cncc(OC[C@]23COC[C@H]2CN(Cc2nccs2)C3)c1,-6.85
5,Fc1cnc(N2CCO[C@H]3CN(CC4CCCCC4)C[C@H]32)nc1,-51
6,O=C([C@H]1C[C@H]2OCC[C@H]2N(C(=O)c2ccccn2)C1)N1CCCCO1,-25.9
7,CN1CCc2ccc(NCc3cscn3)cc2C1=O,-2.18
8,COC(=O)c1ccc(NC2CCN(CC(F)(F)F)C2=O)cc1C (stereo not drawn),62.3
9,CN(C)c1nccc(-c2c[nH][nH]c2=O)n1,51.4
10,CN(C)c1ccc(C(=O)N2CCN(CC(C)(C)O)CC2)nn1,-26.8
11,N#Cc1cc(C#N)c(SCC(=O)Nc2ccc(F)cc2)nc1N,65.2
12,O=C(Cc1ccsc1)N1C[C@@H]2OCCN(CC3CCCO3)[C@@H]2C1 (stereo partly drawn),-0.843
13,CS(=O)(=O)N1CCN2C(=O)N(C3CCCCC3)C[C@H]2C1,3.48
14,O=C(C1CCOCC1)N1CC[C@H]2[C@H]1CCN2c1nncs1,-28.6
15,COc1ccc(C(=O)N2CC[C@@H]3[C@H](CC2)N(C)CCS3(=O)=O)cc1,-17.1
16,O=C(c1ccco1)N1C[C@@H]2CCN(c3cccnc3)C[C@@H]2C1,18.9
17,c1cnc(N2CCO[C@H]3CN(CC4CCOC4)C[C@H]32)cn1 (stereo partly drawn),-2.77
18,Cn1cc(-c2ncc3c(c2C(=O)O)CCN(CC2CCOC2)C3)cn1 (stereo not drawn),111
19,Cc1nc2cc(C3CCN(C(=O)c4ccccn4)CC3)nn2c(O)c1C,-23.4
20,CNc1ncc(CN(C)C(=O)c2cccc(-n3cccn3)c2)cn1,-5.61
21,Cn1c(NCC(=O)N2CCCCC2)c(C#N)c(=O)n(C)c1=O,-9.87
22,CC(C)CNC(=O)c1cc(C2CC2)nc2c1c(C1CCCN1)nn2C (stereo not drawn),-19.7

row,SMILES,Percent Effect [%]
1,O=C(C1CCOCC1)N1C[C@H](OCc2cccnc2)[C@H]2COC[C@H]21,-10.6
2,COc1ncccc1CN1C[C@H]2CCN(C(C)C)C[C@H]2C1,8.32
3,CC(CNS(=O)(=O)CCCC#N)c1ccsc1 (stereo not drawn),-31.9
4,O=C(Cc1ccccn1)N1CCN2C[C@H](Oc3cccc(F)c3)C[C@H]2C1,-20.8
5,CCc1n[nH]c(C2CN(C(=O)c3ncoc3CC)CCO2)n1 (stereo not drawn),-48.2
6,CN1C[C@@H]2CN(C(=O)C3CC=CC3)C[C@@H]2C1=O,-9.96
7,CCOc1ccc2[nH]c(=O)c(CN3CCCC3c3ccccn3)cc2c1 (stereo not drawn),-32.9
8,Cc1cnc(N2CCC3(CCN(CC4CCCC4)C3=O)CC2)nc1,-3.7
9,CC(C)c1nc(CN2CCc3onc(-c4cccc(F)c4)c3C2)no1,91.2
10,O=C(NC1CC1)[C@@H]1CCO[C@@H]2CCN(C3CCOCC3)C[C@@H]21,-12.6
11,CCCOC(C)Cn1ccc2[nH]c(=O)c(C#N)cc2c1=O (stereo not drawn),89.3
12,CSCC(=O)N1C[C@H]2CC[C@@H]1CN(C1Cc3ccccc3C1)C2,-8.9
13,CN(Cc1cncnc1)[C@H]1CN(CC2CC2)[C@@H]2CCCO[C@@H]21,-5.38
14,CN(Cc1ccco1)C[C@H]1OC[C@@H]2CCN(Cc3cccs3)C[C@@H]21,-7.96
15,CCCNC(=O)c1nc2c(o1)CN(C(=O)CN(C)C)C2,-38.7
16,CCc1cc(C(=O)N2CCC(c3cc4ncccc4cn3)CC2)no1,-21.6
17,COc1ccc(-c2cc(C[C@@H]3C[C@H](N(C)C)C3(C)C)no2)cc1,53.8
18,CC(=O)N1CC[C@H]2OCC[C@@H](C(=O)Nc3cccnc3C)[C@H]2C1,5.14
19,CCOc1cccc(NS(=O)(=O)c2cc(C)c(C(=O)O)s2)c1,33.3
20,COCCN(C)CC(=O)N1C[C@H]2CC[C@@H]1CN(C(=O)c1ccncc1)C2,-9.17
